Shown are actives, neighbours in structure and some others; about 18% of the full set was active somewhere.
TDP1 inh = blocks human tyrosyl-DNA phosphodiesterase 1; Potency, µM (series often up to 130 µM), without a hit: at the top dose activity change, negative = inhibition, hits mostly inhibitors; Q9NUW8; recombinant TDP1, AlphaScreen DNA substrate cleavage; 350,000 tested, 0.28% active; note: potency is the fitted concentration of half-maximal effect; % is set by controls: 0 for no effect and ±100 for the full control effect; nearly all actives have a fitted effect of over 40% in size
Target sequence (Q9NUW8 whole entry, looked up): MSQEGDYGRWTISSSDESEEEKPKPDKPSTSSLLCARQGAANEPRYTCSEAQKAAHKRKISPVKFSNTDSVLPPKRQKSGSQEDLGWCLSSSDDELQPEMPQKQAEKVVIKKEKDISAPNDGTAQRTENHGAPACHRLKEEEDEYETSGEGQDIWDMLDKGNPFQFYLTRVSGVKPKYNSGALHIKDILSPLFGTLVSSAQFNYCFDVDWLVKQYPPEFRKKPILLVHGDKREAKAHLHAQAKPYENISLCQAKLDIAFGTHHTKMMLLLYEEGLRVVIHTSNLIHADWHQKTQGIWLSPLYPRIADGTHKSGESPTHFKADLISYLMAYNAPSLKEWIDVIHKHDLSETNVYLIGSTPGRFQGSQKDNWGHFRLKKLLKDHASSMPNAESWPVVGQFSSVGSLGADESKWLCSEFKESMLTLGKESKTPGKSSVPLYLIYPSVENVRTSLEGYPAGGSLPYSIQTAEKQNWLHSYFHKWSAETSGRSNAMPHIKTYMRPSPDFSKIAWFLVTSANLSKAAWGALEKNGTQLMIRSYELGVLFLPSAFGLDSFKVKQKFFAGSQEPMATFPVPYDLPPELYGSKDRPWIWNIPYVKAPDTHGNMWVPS
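AlphaScreen read-out: signal falls as enzyme removes the 3' tyrosine-FITC from a 5'-biotinylated DNA oligo (15 nM, 5 min, RT). Enzyme was E. coli-made recombinant Tdp1 at 1 nM, exposed to compound for 15 min beforehand; beads 10 ug/ml, 10 min.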
HepG2 viability = kills HepG2 cells in TGF-b inhibitor counter-screen; HepG2 CAGA-GFP viability, ATP luminescence, 18 h; Potency, µM (top dose mostly 46.1 µM), inactives show at the top dose activity change, negative = cytotoxicity, hits mostly cytotoxic; 410,000 tested, 0.76% active; AID 588856; note: potency is the fitted concentration of half-maximal effect
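CellTiter-Glo luminescence gave cytotoxicity after 18 hours at 37 degrees C. The cells were HepG2 CAGA-GFP in 1% FBS DMEM, stimulated with 500 pg/mL TGF-beta after compound addition. %Activity was normalised to no-cell wells (complete cell-killing) and DMSO (no toxicity), and curves were fitted and classified.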
DT40 TDP1 no CPT = qHTS for Inhibitors of human tyrosyl-DNA phosphodiesterase 1 (TDP1): qHTS in cells in absence of CPT; AID 686978, 2013; Potency, µM (doses to about 46.2 µM), for inactives: at the top dose activity change, negative = growth inhibition, usual class: inhibitors; 420,000 tested, 15% active; DT40 Tdp1-/- hTDP1 cells, no CPT, ATP luminescence, 48 h; note: potency is the fitted concentration of half-maximal effect; % is set by controls: 0 for no effect and ±100 for the full control effect; nearly all actives have a fitted effect of over 55% in size
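Stably hTDP1-transfected Tdp1-null chicken DT40 cells were treated with library compounds minus camptothecin and grown for at least 48 hr at 37 °C, after which cellular ATP was quantified by luminescence.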
IL1B secr inh = inhibitors of inflammasome signaling (IL-1 beta secretion); THP-1 LPS/ATP IL-1B secretion, AlphaLISA, 16 h; stronger effect = lower value; activity change, % at 57.5 µM; 360,000 tested, 4.7% active; AID 743279; in the data active = activity change below about -50%; inconclusive = mostly about -30% to -49%; note: % is set by controls: 0 for no effect and ±100 for the full control effect
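THP-1 cells pretreated 1 hr with compounds (up to 57.5 uM final), then stimulated with LPS (250 ng/mL final) plus ATP (1.25 mM final); secreted IL-1B measured by AlphaLISA after 16 hr, decreased signal indicating inhibition.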
TGFb inhibitor = inhibitors of TGF-b signaling; HepG2 CAGA-GFP TGF-b/SMAD3 reporter, GFP fluorescence, 18 h; TGF-beta stimulated, 500 pg/mL final; Potency, µM (highest dose often 46.1 µM), inactives show at the highest dose activity, negative = inhibition, actives largely listed as inhibitors; 410,000 tested, 1.2% active; AID 588855; note: potency is the fitted concentration of half-maximal effect; % is set by controls: 0 for no effect and ±100 for the full control effect; nearly all actives have a fitted effect of over 65% in size
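Read-out: total well GFP (ex488/em500-530) summed from mean per-cell fluorescence. Cells: HEPG2 CAGA-GFP, 1% FBS DMEM, 18 h at 37 degrees C with 500 pg/mL final TGF-beta. Unstimulated wells served as the full-inhibition control; stimulated DMSO wells = 0%.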
TDP1 cell CPT = DT40-hTDP1 cell growth loss with CPT; Potency, µM (series often up to 46.2 µM), without a hit: top-dose activity change, negative = growth inhibition, most hits filed as inhibitors; chicken DT40 Tdp1-/-;hTDP1 cells + 20 nM CPT, ATP luminescence, 48 h; AID 686979; 420,000 tested, 12% active; note: potency is the fitted concentration of half-maximal effect; % is set by controls: 0 for no effect and ±100 for the full control effect; nearly all actives have a fitted effect of over 55% in size
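Chicken DT40 Tdp1-/- cells stably complemented with human TDP1 were seeded at 400 cells/well in medium containing 20 nM camptothecin, exposed to pin-transferred compounds, and grown at 37 °C for at least 48 hr. Viability was read as ATP luminescence.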
Starred values were filed as active, the others as inactive; ? = inconclusive; . = not tested or not shown; ! = a repeat was not active; [ ] = another dose, or the depositor's remark. Unless noted, calls come from the whole dose curve; as a rule, active = well fitted curve in the direction sought with a large enough effect; inconclusive = small, poorly fitted or top-dose-only effect, or another doubt; inactive = no such curve, though single readings can be large; an effect the other way counts as inactive or inconclusive.

SMILES | TDP1 inh | HepG2 viability | DT40 TDP1 no CPT | IL1B secr inh | TGFb inhibitor | TDP1 cell CPT
CCS(=O)(=O)N1Cc2ccccc2CC1C(=O)Nc1nc2ccccc2s1 (stereo unspecified) | 7.1% | -6.0% | 16.4µM* | 11.6 | 8.5% | ?
Cc1nn(C)cc1CNc1nc(C)c(-c2ccn(CC3COc4ccccc4O3)n2)s1 (stereo unspecified) | . | . | 20.6µM* | . | . | ?
Cc1c(C(=O)Nc2cnccn2)oc2ccccc12 | 6.9% | -8.0% | ? | 32.2 | -11.3% | 11.6µM*
Oc1ccc(/C=N/Nc2nc(-c3cccnc3)nc3ccccc23)c(O)c1 | 8.7% | -41.6% | 4.11µM* | -12.8 | ? | 23.1µM*
Fc1ccc(-c2cn(-c3ccccc3)c3[n+]2CCS3)cc1 | . | -20.6% | 23.1µM* | -13.5 | -4.7% | ?
CC(C)(C)OC(=O)C[C@H]1C/C=C\C[C@@H](CC(=O)N(CCO)Cc2ccccc2)C(=O)N[C@@H](Cc2ccccc2)COC1=O | 1.1% | 0.2% | ? | -16.4 | -13.9% | ?
CCc1nc2ccccc2n1Cc1ccc(F)cc1 | 2.4% | 1.1% | -12.8% | 17.2 | 2.5% | ?
COc1cccc(-n2c(SC)nnc2C2CCN(Cc3nc4ccccc4s3)CC2)c1 | . | . | ? | . | . | 2.5%[9.04 µM]
Cc1cc(C)c(NC(=O)CSc2nccn2-c2cccc(Cl)c2)c(C)c1 | 5.5% | 3.8% | ? | . | ? | ?
CC(=O)N1CCN(C(=O)c2cccc(S(=O)(=O)N3c4ccccc4CC3C)c2)CC1 (stereo unspecified) | 1.5% | -20.1% | -25.8% | 34.5 | -16.8% | -8.6%
CC(CNC(=O)CCn1c(=O)c2cccn2c2ccc(F)cc21)c1ccccc1 (stereo unspecified) | 5.2% | 2.1% | ? | 0.0 | ? | 13µM*!
CC(C)(C)OC(=O)N[C@@H](Cc1c[nH]c2ccccc12)C(=O)O | 11.5% | . | . | . | . | .
CC(C)(C)OC(=O)NCc1nnc(C(C(=O)OCc2ccccc2)c2ccccc2)s1 (stereo unspecified) | -0.2% | . | . | . | . | .
COc1ccc(NC(C)C(=O)Nc2ccc(C(C)(C)C)cc2)cc1Cl (stereo unspecified) | 7.8% | -37.2% | ? | -53.7* | ? | 29.1µM*
COc1ccc(Cc2nnc(NC(=O)c3ccccc3)s2)cc1OC | 5.1% | 17.7% | -4.9% | 26.3 | -8.8% | 3.8%
CC(=O)/C=C/n1c(=S)oc2ccccc21 | -3.5% | 15.8µM* | 0.651µM* | -97.8* | 6.31µM* | 0.82µM*
Cc1cc2c(cc1C)NC(CC(=O)Nc1cccc(Cl)c1)C(=O)N2 (stereo unspecified) | -0.4%[12.3 µM] | -41.9% | ? | . | ? | 16.4µM*
Cc1cccc(NC(=O)Nc2cnccn2)c1C | -3.6% | -0.5% | -11.0% | -9.2 | 1.4% | -17.4%
CCOC(=O)[C@]12CCCC=C1N(Cc1ccco1)C(=O)[C@H](CC(=O)N1CCOCC1)C2 | . | . | -19.3% | 31.3 | . | -7.2%
CN1CCN(C(CNC(=O)C(=O)Nc2ccc(F)cc2)c2cccnc2)CC1 (stereo unspecified) | 3.9% | 2.4% | -2.8% | . | 23.1% | -21.5%
O=c1c2c(nc3c(-c4ccccc4)c[nH]n13)CCCC2 | 9.1% | 9.3% | 23.1µM* | -9.5 | -13.8% | 23.1µM*
COc1ccc(CN(C)C(=O)c2ccncc2)c(OC)c1 | 2.0% | -5.8% | -7.4% | 26.0 | 0.6% | -12.5%
CCCC1COC(Cn2cncn2)(c2ccc(C)cc2)O1 (stereo unspecified) | 0.0% | 2.8% | 11.2µM* | 8.7 | -12.3% | 23.1µM*
COc1ccc(OC)c(-c2cc(C(=O)N3CCc4ccccc4C3)no2)c1 | 1.9% | -27.2% | ? | 5.1 | 8.3% | -19.6%
OC(COc1ccc(OCC(O)CN2CCCCC2)cc1)CN1CCCCC1 (stereo unspecified) | . | -0.4% | ? | ? | 0.6% | -25.0%
SMILES | TDP1 inh | HepG2 viability | DT40 TDP1 no CPT | IL1B secr inh | TGFb inhibitor | TDP1 cell CPT
O=C(CSc1nc(-c2ccco2)cc(C(F)(F)F)n1)Nc1ccc2c(c1)OCO2 | 2.6% | 1.6% | ? | -4.6 | 1.2% | ?
Cc1cc(C(=O)NC2CC(C)(C)Cc3c2cnn3-c2ccc(F)cc2)no1 (stereo unspecified) | 1.6% | -3.7% | ? | -4.7 | 0.0% | ?
Cc1nc(N)sc1C(=O)N/N=C/c1c[nH]c2ccccc12 | 11.7% | -45.2% | ? | -55.3* | 39.6% | ?
CCC(=O)c1ccc2ncccc2c1 | 2.4% | -12.1% | -13.3% | -9.4 | -17.7% | -16.2%
COc1ccc(-c2cc(=O)[nH][nH]2)cc1 | 9.5% | 26.4% | -3.3% | -8.5 | 11.9% | ?
Cc1cc(C)n(-c2nc(N(C)C)nc(N(C)C)n2)n1 | 1.0% | -1.0% | 14.6µM* | 4.2 | -5.4% | ?
C=CCn1c(N2CCN(c3ccc(OC)cc3)CC2)nc2c1c(=O)n(C)c(=O)n2C | 7.9% | -19.4% | 18.4µM* | -16.3 | -9.1% | 20.6µM*
Cc1ccc2c(c1)-c1c(c(C(=O)N3CCN(c4cc(C)ccc4C)CC3)nn1C)CS2 | -1.2% | -54.2% | 14.6µM* | . | -23.2% | ?
CC1(C(=O)Nc2ccc(Cl)c(Cl)c2)CCN1Cc1cc2ccccc2o1 (stereo unspecified) | . | 1.4% | -23.5% | 0.0 | -2.7% | -14.1%
COc1ccccc1/C=C1\S/C(=N/NC(=O)c2cccc(Br)c2)NC1=O | 11.7% | -41.2% | 20.6µM* | -13.2 | -27.1% | ?
Cc1ccc(NC(=O)CSc2nnc(CNC(=O)c3ccco3)o2)cc1Cl | 0.7% | 12.1% | 19.9% | 11.9 | 5.1% | -7.7%
O=C(C1CCC(Cn2c(=S)[nH]c3ccccc3c2=O)CC1)N1CCOCC1 (stereo unspecified) | -5.1% | -8.5% | -25.1% | 1.0 | 1.0% | -1.6%
Cc1ccc(C(=O)/C=C/C(=O)O)cc1 | 2.8% | -27.7% | 25.9µM* | -6.1 | ? | ?
